Cytotoxicity data for 102 molecules are collected here from PubChem BioAssay AID431 (Sanford-Burnham Center for Chemical Genomics, 2006).

Out of some 63,000 compounds screened, about 1,100 (1.7%) were called active.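 How the source made its calls: active means compounds whose percent cytotoxicity in the single-dose primary screen, scaled between solvent and toxic-drug controls, exceeds 50; inactive means the rest.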 For the sample, actives were picked, then their nearest neighbours and some compounds at random. Results with a measured potency or affinity are listed apart.

A short description of the assay: cytotoxicity in KRAS-transformed pancreatic duct cells, primary screen, cell-based, fluorescence, HTS (AID 431).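 Further: 0% = DMSO solvent wells and 100% = doxorubicin-treated wells.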 Conditions: HPDE-C7K KRASV12 cells, Alamar Blue viability, 48 h; at 10 µM; active compounds read high. In general terms: Alamar Blue is a resazurin reagent that responds to reducing activity.
As to `O=C(Nc1ccccc1-c1nc2ccccc2s1)c1ccco1`, the cytotoxicity is 7.5% (inactive).
`CCn1c(SCC(=O)Nc2cc(C)ccc2C)nc2c(c1=O)SC(C)C2` (configuration not stated): the cytotoxicity is 8.9% (inactive).
With `CCC(c1nnnn1C1CCCCC1)N(Cc1ccco1)Cc1cc2ccc(OC)cc2[nH]c1=O` (configuration not stated), the cytotoxicity is 64.5% (active).
`CC(C)OC(=O)c1c(NC(=O)c2cccs2)sc2c1CCCC2`: the cytotoxicity was -3.4% (inactive).
Regarding `CCOc1ccc(-n2c(=O)cc(N3CCN(c4ccccc4)CC3)[nH]c2=O)cc1`, the cytotoxicity is 7.9% (inactive).
As for `CCN1CCN(c2ncnc3c2sc(=S)n3-c2ccccc2)CC1`, the cytotoxicity was 2.5% (inactive).
`COc1cc(-c2ccccc2)nc(N)n1`: the cytotoxicity is 7.6% (inactive).
In the case of `Cc1nc2c(-c3ccccc3)c(C)nn2c(C)c1CCC(=O)N1CCOCC1`, the cytotoxicity is -17% (inactive).
As for `CCC(=O)NCCC(c1ccco1)c1ccccc1OC` (configuration not stated), the cytotoxicity was -5.9% (inactive).
Take `CCOC(=O)Cn1c(=O)n(Cc2ccco2)c(=O)c2ccc(C(=O)NCCc3ccccc3)cc21`: the cytotoxicity is 7.3% (inactive).
As to `Cc1cc(C)c2c(=O)n(CC(=O)NCCCN3CCOCC3)sc2n1`, the cytotoxicity is 20.5% (inactive).
Regarding `COC(=O)/C(=C1/Oc2cc(C)oc(=O)c2S1)C(F)(F)F`, the cytotoxicity is 70.4% (active).
Regarding `O=CNC1CCCc2c1[nH]c1ccc(Cl)cc21` (configuration not stated), the cytotoxicity is 12.8% (inactive).
Regarding `O=C(NCc1ccccn1)c1cn(CCc2ccccc2)nn1`, the cytotoxicity was -5% (inactive).
Consider `COc1ccc(C2=NOC(C(=O)NCc3ccc(F)cc3)C2)cc1OC` (configuration not stated), for which the cytotoxicity was 58.9% (active).
Regarding `CCOC(=O)c1c(N)sc2c(O)c(Br)ccc12`, the cytotoxicity is 13.7% (inactive).
The result for `CCOC(=O)C(CCC#N)(CCC#N)C(=O)OCC` reads -1.4% (inactive); that for `O=C(Nc1cccc(Cl)c1N1CCCC1)c1ccc(Br)o1`, 93% (active).
Turning to `CCOC(=O)c1cccc(NC(=O)CN(C)S(=O)(=O)c2cnc[nH]2)c1`, the cytotoxicity is -9.7% (inactive).
On to `CCCOC(=O)Nc1ccc(S(=O)(=O)Nn2cnnc2)cc1`, for which the cytotoxicity was 5.7% (inactive).
For `COc1ccccc1CCC(=O)Nc1nc2ccccc2[nH]1`, the cytotoxicity was 3.7% (inactive).
For `Cc1ccc(CCNc2ccccc2)c[n+]1[O-]`, the cytotoxicity is -10.6% (inactive).
For the molecule `CC(=O)c1ccc(C(=O)Nc2ccc(N3CCOCC3)cc2)cc1`, the cytotoxicity was -18.3% (inactive).
As to `O=C(C(Cc1ccccc1)n1cccc1)N1CCc2ccccc21` (configuration not stated), the cytotoxicity is -1.9% (inactive).
Consider `O=C(Oc1ccc2c(c1)OCO2)c1cc2c(s1)CCC2`, for which the cytotoxicity was 66.1% (active).
`CCCC(=O)Nc1nnc(-c2ccc(Cl)s2)o1`: the cytotoxicity is -1.5% (inactive).
`COc1ccccc1NC(=O)CN1CCN(CC(=O)Nc2ccc(F)cc2)CC1`: the cytotoxicity is 11.3% (inactive).
With `CC(=O)OCCOc1nc(N(C)C)nc(N(C)C)n1`, the cytotoxicity was -13.1% (inactive).
Turning to `CC1CCN(CC(O)COc2ccc(F)cc2)CC1` (configuration not stated), the cytotoxicity was -1.9% (inactive).
Take `O=S(=O)(Nc1cccc(-c2nc3cccnc3s2)c1)c1ccc2c(c1)OCCO2`: the cytotoxicity is 50.4% (active).
In the case of `CCCn1c(SCC(=O)c2cc(OC)ccc2OC)nc2c1c(=O)n(C)c(=O)n2C`, the cytotoxicity was 8.2% (inactive).
The value for `Cc1csc(NC(=O)c2c(O)c3cccc4c3n(c2=O)CCC4)n1` was -16.1% (inactive); that for `COc1ccccc1-n1c(SC)nc(O)cc1=O` was 6.5% (inactive).
For `O=C(N1CCOCC1)N1CCN(S(=O)(=O)N2CCOCC2)CC1`, the cytotoxicity was -4.2% (inactive).
On to `O=C(Cn1ncc2c1-c1ccccc1OC2)N(Cc1ccco1)C1CCCCC1`, for which the cytotoxicity is 2.4% (inactive).
Consider `CC1CCN(C(=O)c2ccc(COc3ccccc3Cl)o2)CC1`, for which the cytotoxicity was -8.5% (inactive).
With `CCc1nnc(NC(=O)c2cccc(C(=O)Nc3nnc(CC)s3)n2)s1`, the cytotoxicity was 53.1% (active).
The value for `CCOc1ccc(-c2c(C#N)c(N)nc3c2c(=O)n(C)c(=O)n3C)cc1OC` was -3.8% (inactive); that for `N#CCc1ccc(NS(=O)(=O)c2ccc(N3CCCC3=O)cc2)cc1` was -0.7% (inactive); that for `COc1ccc(C)cc1NC(=O)c1ccc(S(=O)(=O)N2CCOCC2)cc1` was -1.3% (inactive).
`COc1cc(Cl)c(S(=O)(=O)n2cnc(C)c2)cc1Cl`: the cytotoxicity is 4.1% (inactive).
Turning to `COc1ccc(-c2oc3ncnc(NCCN4CCOCC4)c3c2-c2ccc(OC)cc2)cc1`, the cytotoxicity was 4% (inactive).
`Cc1cc(C)nc(Nc2n[nH]c(COc3ccc(Cl)cc3)n2)n1`: the cytotoxicity is 1.1% (inactive).
Consider `CCOc1cc(N2CCOCC2)c(OCC)cc1NC(=O)Cc1ccc(OC)c(OC)c1`, for which the cytotoxicity was -1.4% (inactive).
With `COc1ccccc1N1CCN(C(=O)c2ccc(NC(C)=O)cc2)CC1`, the cytotoxicity is -1.4% (inactive).
The value for `c1csc(CSc2nc3ccccc3s2)c1` was -17.1% (inactive).
The value for `Cn1c(SCC(=O)NC(C)(C)C)nnc1-c1ccc(C(C)(C)C)cc1` was 8.1% (inactive); that for `NC(=O)c1ccsc1NC(=O)c1nc(-c2ccccc2)n(-c2ccccc2)n1` was 9.4% (inactive); that for `CCOc1cc(-c2nc(-c3ccc(C)nc3OC)no2)cc(OCC)c1OCC` was -15% (inactive).
As for `COc1ccc(OC)c(NC(=O)c2cc3ccccc3o2)c1`, the cytotoxicity was -12.4% (inactive).
Consider `CCOc1ccc(-c2[nH]ncc2Oc2ccccc2OC)c(O)c1`, for which the cytotoxicity was 61.4% (active).
For the molecule `COc1cc(C)c(C(C)C)cc1S(=O)(=O)N1CCN(C)CC1`, the cytotoxicity is -21.8% (inactive).
The value for `C=CCn1c(N)c(-c2nc3ccccc3n2C)sc1=S` was 50.1% (active).
`Cn1c(=O)c2c(nc(NCCCN3CCOCC3)n2Cc2ccc(Cl)cc2Cl)n(C)c1=O`: the cytotoxicity is 0.9% (inactive).
The result for `CCOc1ccccc1Nc1nnc(SCc2ccc(C(=O)OC)o2)s1` reads 57.3% (active); that for `N#Cc1c(N)nc2c(c1N)CC(=O)N2c1ccccc1-c1ccccc1`, 5.8% (inactive); that for `COc1ccc(-c2noc(CN(C)S(=O)(=O)c3ccc(Cl)cc3)n2)cc1OC`, 27.5% (inactive).
As to `CC(C)(C)c1cc(C(=S)N2CCN(CCO)CC2)cc(C(C)(C)C)c1O`, the cytotoxicity was -13.9% (inactive).
As for `CCC(c1nc2ccccc2c(=O)n1CCCn1ccnc1)N1C(=O)c2ccccc2C1=O` (configuration not stated), the cytotoxicity was -3.6% (inactive).
Consider `CC(C)(C)C1CCc2onc(C(=O)Nc3cnn(Cc4ccc(F)cc4)c3)c2C1` (configuration not stated), for which the cytotoxicity is 81.6% (active).
The value for `O=S(=O)(NCc1cn2ccsc2n1)c1ccc2c(c1)OCCO2` was 4.2% (inactive); that for `Cc1ccc(Nc2nc(N3CCOCC3)nc(N3CCOCC3)n2)cc1` was 10.2% (inactive); that for `COc1ccc(-c2nnnn2-c2ccccc2OC)cc1` was 36.6% (inactive).
The value for `Cc1cc(C)c2[nH]c(=O)c(C(c3nnnn3Cc3ccc4c(c3)OCO4)N3CCC(C)CC3)cc2c1` (configuration not stated) was -17.3% (inactive).
On to `COc1cc2c(C#N)c(N3CCCCC3)nc(N)c2c(N)n1`, for which the cytotoxicity is 56.9% (active).
Turning to `Cn1c(=O)oc2cc(S(=O)(=O)NCCC(=O)NCCc3ccccc3)ccc21`, the cytotoxicity is 0.1% (inactive).
For the molecule `COc1cc(C2C(C#N)=C(C)NC3=C2C(=O)CC(C)(C)C3)cc(OC)c1O` (configuration not stated), the cytotoxicity is 6.8% (inactive).
Take `CN(C)c1ccc(/C=[N+](\[O-])C2SC(=S)N(C)C2(C)C)cc1` (configuration not stated): the cytotoxicity is -16.8% (inactive).
Regarding `CCOC(=O)C1CCCN(C(=O)c2ccc3c(c2)NC(=O)C(N2CCOCC2)S3)C1` (configuration not stated), the cytotoxicity is -2.6% (inactive).
As to `Cn1c(SCC(=O)c2ccc3c(c2)OCO3)nnc1-c1ccccn1`, the cytotoxicity is 3.1% (inactive).
For `O=C(O)c1ccc(CN2C(=O)CSC2=S)cc1`, the cytotoxicity is -5.7% (inactive).
Turning to `COc1ccccc1-c1nnc(NC(=O)c2ccc(S(=O)(=O)N(C)Cc3ccccc3)cc2)o1`, the cytotoxicity is 64.9% (active).
For the molecule `Cn1c(=O)c2c(SCC(=O)N3CCC(Cc4ccccc4)CC3)nc(C3CC3)nc2n(C)c1=O`, the cytotoxicity was 4% (inactive).
The result for `O=C(CC12CC3CC(CC(C3)C1)C2)N1CCOCC1` reads -7.8% (inactive); that for `CN(C)c1ccc(NC(=O)CN2CCC(C(=O)c3ccc(F)cc3)CC2)cc1`, 10.1% (inactive); that for `CCOC(=O)Oc1ccc2oc(=O)cc(C)c2c1`, 10.2% (inactive).
As for `O=C(CC1CCCCC1)c1c(O)c2ccccc2oc1=O`, the cytotoxicity is 59.2% (active).
For the molecule `Cc1cc(-n2c(SCCC#N)nnc2-c2cccnc2)ccc1Cl`, the cytotoxicity was -9.6% (inactive).
Consider `CCN(Cc1ccccc1)S(=O)(=O)c1ccc(C(=O)Nc2nnc(C3CC3)o2)cc1`, for which the cytotoxicity was 6.4% (inactive).
The result for `Cc1ccc(C(=O)/C=C/Nc2cccc(O)c2)cc1` reads 60.9% (active); that for `Cc1cc(NCCCN2CCOCC2)n2ncc(-c3ccc(Cl)cc3)c2n1`, 23.7% (inactive); that for `Cc1cccc(NC(=O)Nc2ccc(C#N)cc2)n1`, 12.8% (inactive).
On to `O=C(COc1ccc(Cl)cc1)NCc1nnc(SCC(=O)Nc2ccccc2)o1`, for which the cytotoxicity is -7.7% (inactive).
In the case of `Cc1ccc2c(c1)NC(=O)C(CC(=O)NCCN(CC(C)C)CC(C)C)O2` (configuration not stated), the cytotoxicity is 15.6% (inactive).
With `CC(C)(C)C1CCC2(CC1)C(C#N)=C(SCC(=O)NC1CCCCC1)NC(=O)C2C#N` (configuration not stated), the cytotoxicity was 54.5% (active).
The result for `CSc1nc2ccc(S(=O)(=O)NC3CCCCC3)cc2s1` reads 6.2% (inactive); that for `COc1ccc(N(CC(=O)Nc2ccc(C)cn2)S(=O)(=O)c2c(C)noc2C)cc1`, -11.9% (inactive); that for `CCCCC(=O)O[C@]1(C(=O)CO)CC[C@H]2[C@@H]3CCC4=CC(=O)CC[C@]4(C)[C@H]3[C@@H](O)C[C@@]21C`, -3.2% (inactive).
In the case of `COc1ccc(C2C(C(=O)Nc3ccccc3OC)=C(C)Nc3ncnn32)cc1` (configuration not stated), the cytotoxicity was -6.4% (inactive).
As to `CCOC(=O)C1CCN(C(=O)COc2ccc(Br)cc2)CC1`, the cytotoxicity is 6.3% (inactive).
In the case of `Cc1ccc(NC(=O)c2cnn(-c3ccccc3)c2NC(=O)c2ccco2)cc1C`, the cytotoxicity was -1.9% (inactive).
The value for `CCOC(=O)c1sc2nc(CSc3nc4ccccc4n3CC)[nH]c(=O)c2c1C` was -11.3% (inactive).
Regarding `C=CCn1c(N)c(C(=O)NCc2ccco2)sc1=S`, the cytotoxicity is 7.1% (inactive).
With `O=S(=O)(Nc1ncnc2sc3c(c12)CCC3)c1ccc(Cl)s1`, the cytotoxicity is 50.7% (active).
The value for `Cc1cccn2c(=O)c3cc(C(=O)N4CCc5ccccc54)n(C)c3nc12` was 1.3% (inactive).
Consider `CC(C)(C)c1ccc(C(=O)N2CCC(C(=O)NCC3CCCO3)CC2)cc1` (configuration not stated), for which the cytotoxicity is -1.9% (inactive).
With `CCOC(=O)c1ccc(NC(=O)CCc2ccc(CC)o2)cc1`, the cytotoxicity is 8.4% (inactive).
In the case of `COC(=O)c1ccccc1NC(=O)c1ccc(COc2ccccc2)o1`, the cytotoxicity was 10.5% (inactive).
On to `CCN1CCN(Cc2cc(=O)oc3ccc(Cl)cc23)CC1`, for which the cytotoxicity was -11% (inactive).
The value for `N#Cc1c(NC(=O)c2ccc(Br)o2)n(-c2ccccc2)c2nc3ccccc3nc12` was 58.7% (active); that for `C=CCn1c(SCC(=O)NC(=O)NCc2ccco2)nc2sc(C)c(C)c2c1=O` was 4.8% (inactive); that for `CCOC(=O)N1CCC(=C2c3ccc(Cl)cc3CCc3cccnc32)CC1` was 90.6% (active).
